From PubChem BioAssay AID504329 (Southern Research Specialized Biocontainment Screening …, 2011) come the findings set out here.

Out of some 340,000 compounds screened, about 1,000 (0.29%) were called active. No stated cut-off is given here; in the data, inconclusive means inhibition above about 27% without an active follow-up result; inactive means below that. Not all results are given here. Entries with a potency or affinity are not part of this list.

The nature of this experiment: NS1A inhibition, H1N1 influenza, cell based functional assay (AID 504329). As to conditions: percent inhibition, at 12.5 µM, stronger effect = higher value.
Regarding `CC(C)(C)NC(=O)C12CC3CC(CC(Cl)(C3)C1)C2`, the inhibition (as a rule, the relative decrease from the control value, in per cent) was 1.34% (inactive).
The figure for `O=C(COC(=O)c1ccc(Br)c(S(=O)(=O)N2CCOCC2)c1)NC1CC1` is -5.17% (inactive); for `CCOC(=O)c1cc(S(=O)(=O)NC2CCC(C)CC2)cn1C` (stereo unspecified) it is -6.39% (inactive).
The figure for `CCCOc1ccc(NC(=O)C(=O)NCCCn2ccnc2)cc1` is -6.26% (inactive).
Take `Cc1cccc(Oc2cnn(C(C)(C)C)c(=O)c2Cl)c1`: the inhibition was -1.49% (inactive).
With `CCOC(=O)c1c(C)oc2c1C(=O)c1ccccc1C2=O`, the inhibition was 15.3% (inactive).
The figure for `CCOC(=O)N1CCN(c2ccccc2O)CC1` is -11.3% (inactive); for `O=C(O)CCCNc1cc(N2CCN(C(=O)c3ccco3)CC2)c2noc3c2c1C(=O)c1ccccc1-3` it is 25.1% (inactive).
As to `CCOC(=O)N1CCN(c2cc(NCCO)c([N+](=O)[O-])c3nonc23)CC1`, the inhibition was -0.42% (inactive).
The figure for `CN1CCN(c2ccc(Cl)cc2NC(=O)CC2OC(=O)c3ccccc32)CC1` (stereo unspecified) is -6.08% (inactive); for `CCOC(=O)c1c(C)nc2c(c1-c1ccccc1)C(=O)c1ccccc1-2` it is -17.6% (inactive); for `O=C1c2ccccc2-c2c1cccc2C(=O)N1CCN(C(=O)c2ccco2)CC1` it is 0.55% (inactive).
For `CC(=O)OCCNc1cc(Sc2nc3ccccc3[nH]2)c2nonc2c1[N+](=O)[O-]`, the inhibition is -9.31% (inactive).
The figure for `CCOC(=O)CC(=O)CSc1nc(C)nc2c1oc1ccccc12` is 2.82% (inactive).
With `O=C(NCCCN1CCOCC1)C(=O)NCC1OCCCN1S(=O)(=O)c1cc(F)ccc1F` (stereo unspecified) the figure was -1.53% (inactive).
With `COC(=O)c1cc(C)sc1NC(=S)N1CCN(CCc2ccccc2)CC1` the figure was 4.17% (inactive).
With `CCN1CCN(c2ccc(NC(=O)c3ccc4c(c3)OCCO4)cc2C)CC1`, the inhibition was -4.06% (inactive).
The figure for `COc1cccc(CCc2nc3ccccc3c(=O)n2N)c1` is -4.28% (inactive); for `COc1ccc(S(=O)(=O)n2nc(-c3ccc(Cl)cc3)cc2N)cc1` it is 2.77% (inactive).
Consider `CCN(CC(=O)Nc1c(F)cccc1F)C(=O)c1cc([N+](=O)[O-])ccc1N1CCOCC1`, for which the inhibition is -7.79% (inactive).
On to `Cc1cc(C)nc(NS(=O)(=O)c2ccc(NC(=S)NC(=O)C3CCCC3)cc2)n1`, for which the inhibition was -7.03% (inactive).
`COC(=O)c1ccccc1NC(=O)N1CCN(c2ccc(OC)cc2)CC1`: the inhibition was 12% (inactive).
As to `COc1cc(-c2cc(C(=O)OCC(=O)NC3CC3)c3ccccc3n2)cc(OC)c1OC`, the inhibition is -4.4% (inactive).
With `COc1ccc(C(=O)Nc2cnn(Cc3c(F)cccc3Cl)c2)cc1OC`, the inhibition is -4.35% (inactive).
With `O=C(N[C@H]1CP(=O)(Oc2ccccc2)O[C@H](COCc2ccccc2)[C@H]1O)C(Cl)(Cl)Cl` (stereo partly specified) the figure was -20.9% (inactive).
With `CCOC(=O)c1ccc2ncc(C(=O)OCC)c(Nc3ccc(N4CCOCC4)cc3)c2c1` the figure was 28.6% (inactive); with `CCOC(=O)c1cnc2ccc(C)cc2c1NCCN1CCOCC1`, -11.3% (inactive); with `O=c1[nH]c(=S)[nH]cc1Oc1ccccc1`, -0.47% (inactive).
Consider `CC(=O)N1c2ccc(S(=O)(=O)N3CCCC(C(=O)Nc4ccc(F)cc4)C3)cc2CC1C` (stereo unspecified), for which the inhibition is 1.22% (inactive).
The figure for `CC1CCN(C2CCN(S(=O)(=O)c3ccc(F)cc3)CC2)CC1` is -14.4% (inactive).
On to `Cc1n[nH]c(=S)n(/N=C/c2cccs2)c1=O`, for which the inhibition was -10.9% (inactive).
Turning to `Cc1nn2c(=S)[nH]nc2[nH]c1=O`, the inhibition was 5.07% (inactive).
As to `CNCC(=O)Nc1c(C)n[nH]c1C`, the inhibition is -3.79% (inactive).
Take `COc1ccccc1OCC(=O)Nn1c(=S)[nH]c2ncccc2c1=O`: the inhibition is -1.5% (inactive).
The figure for `COc1cc(C)ccc1OCC(=O)NC1CCCCCC1` is -0.58% (inactive).
With `CCC(C)NC(=O)COCc1cc(-c2ccc3c(c2)OCO3)on1` (stereo unspecified), the inhibition is -7.2% (inactive).
The figure for `COc1ccc(-c2sc3cc4c(cc3c2-c2ccc3c(c2)OCCO3)OCO4)cc1` is -11.4% (inactive); for `ClCC1CSC(=NC23CC4CC(CC(C4)C2)C3)O1` (stereo unspecified) it is -6.27% (inactive); for `N#CC(C#N)=c1ccc2c(c1)N1C(c3ccccc3)=CC(c3ccccc3)C3CCCCC31N=2` (stereo unspecified) it is -4.24% (inactive).
With `C1=CC2=NC34CCCCC3CC3=C(CCCC3)N4C2=CC1=NC1CCCCC1` (stereo unspecified) the figure was 4.56% (inactive).
The figure for `C=CCN(c1ccccc1)S(=O)(=O)c1cccc(C(=O)NCC(c2ccc(OC)cc2)N2CCCCC2)c1` (stereo unspecified) is 3.3% (inactive); for `COc1cc(C=NNc2ccc(S(=O)(=O)Nc3ccccc3C(=O)O)cc2[N+](=O)[O-])ccc1O` it is 14.4% (inactive); for `Cc1ccc(NC(=S)NNc2ccc([N+](=O)[O-])cc2S(=O)(=O)Nc2ccccc2C(=O)O)cc1C` it is 26.1% (inactive).
With `CSc1ccc(C=NNc2ccc(S(=O)(=O)Nc3ccccc3C(=O)O)cc2[N+](=O)[O-])cc1`, the inhibition is 3.57% (inactive).
With `COc1ccccc1NS(=O)(=O)c1ccc(N/N=C/c2c(C)nn(-c3ccccc3)c2N2CCCC2)c([N+](=O)[O-])c1` the figure was 8.44% (inactive); with `CC(=O)Nc1ccc(C=NNc2ccc(S(=O)(=O)Nc3ccccc3C(=O)O)cc2[N+](=O)[O-])cc1`, 15.1% (inactive); with `COc1ccc(C=NNc2ccc(S(=O)(=O)Nc3ccccc3C(=O)O)cc2[N+](=O)[O-])c(OC)c1`, 20.4% (inactive).
As to `COC(=O)Nc1ccc(S(=O)(=O)N2CCC(C(=O)N3CCCCC3C)CC2)cc1` (stereo unspecified), the inhibition is -11.1% (inactive).
The figure for `COc1ccccc1NS(=O)(=O)c1cc(C(=O)NCC(C)(C)N2CCOCC2)ccc1C` is -2.2% (inactive); for `CCOc1ccc(CN(CC)C(=O)Cc2c[nH]c3ccccc23)cc1OC` it is -0.83% (inactive); for `O=C(O)[C@H](Cc1ccccc1)N1C(=O)c2ccncc2C1=O` it is -6.13% (inactive).
As to `CC(=O)c1c(C)[nH]c(C(=O)OCC(=O)NCc2ccc3c(c2)OCO3)c1C`, the inhibition is -0.39% (inactive).
With `CCN=C1SC(CC(=O)NC(N)=O)C(=O)N1CC` (stereo unspecified) the figure was 0.98% (inactive); with `NC(=O)NC(=O)CC1S/C(=N/N=C2/NC(=O)CS2)NC1=O` (stereo unspecified), 5.04% (inactive); with `NC1=NC(=O)C(CC(=O)NCc2ccccc2)S1` (stereo unspecified), 2.63% (inactive).
With `O=C(O)CNC(=O)CC1S/C(=N/N=C2/NC(=O)CS2)NC1=O` (stereo unspecified) the figure was 16.4% (inactive).
